Broadly, the AC50 is the concentration at which the activity in the assay is half-maximal.

Where “and” joins values, the source holds several entries; their conditions need not be identical. Equal values may be shown once. Records with an inconclusive call do not appear. A structure can be active in one record and inactive in another. Calls of active or inactive are those of the source. How the source made its calls: active means hit-call score of the fitted dose curve at least 0.9, where 1 is the maximum; inconclusive means response in the unintended direction; inactive means score below 0.9.

The results in this text go back to PubChem BioAssay (EPA / NIEHS).

Glucocorticoid receptor (Homo sapiens), sequence (P04150 whole entry, looked up): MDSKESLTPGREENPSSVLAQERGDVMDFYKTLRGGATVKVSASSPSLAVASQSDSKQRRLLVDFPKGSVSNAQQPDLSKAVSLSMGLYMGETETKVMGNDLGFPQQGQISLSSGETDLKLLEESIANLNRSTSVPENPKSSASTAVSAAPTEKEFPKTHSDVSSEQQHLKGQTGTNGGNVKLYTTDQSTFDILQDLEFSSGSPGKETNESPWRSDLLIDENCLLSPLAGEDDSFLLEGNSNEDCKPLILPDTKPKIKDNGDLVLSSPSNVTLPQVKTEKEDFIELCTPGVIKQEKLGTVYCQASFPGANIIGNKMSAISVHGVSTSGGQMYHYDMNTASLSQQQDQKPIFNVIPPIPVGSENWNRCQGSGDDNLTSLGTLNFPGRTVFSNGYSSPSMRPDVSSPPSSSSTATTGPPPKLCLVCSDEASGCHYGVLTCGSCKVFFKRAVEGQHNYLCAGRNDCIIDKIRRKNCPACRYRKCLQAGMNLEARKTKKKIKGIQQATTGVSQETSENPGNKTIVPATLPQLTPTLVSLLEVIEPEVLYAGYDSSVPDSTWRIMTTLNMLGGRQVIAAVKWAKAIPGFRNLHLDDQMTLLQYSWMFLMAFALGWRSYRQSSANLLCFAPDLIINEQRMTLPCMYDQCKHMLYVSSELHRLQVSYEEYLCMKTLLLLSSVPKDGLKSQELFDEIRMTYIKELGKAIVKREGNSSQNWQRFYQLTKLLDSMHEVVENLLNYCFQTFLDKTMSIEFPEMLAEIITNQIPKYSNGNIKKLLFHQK

The experiment has as its target Glucocorticoid receptor (Homo sapiens) (UniProt P04150). The experiment in a line: NVS_NR_hGR: NovaScreen (NVS) Nuclear Receptor Binding Assay for human Glucocorticoid Receptor (GR) (AID 2283363). The protocol: NVS_NR_hGR is a biochemical, single-readout assay that uses extracted gene-proteins in a cell-free assay. Measurements were taken 16 hours after chemical dosing in a 96-well plate.NVS_NR_hGR is one of one assay component(s) measured or calculated from the NVS_NR_hGR assay. It is designed to make measurements of radioligand binding, a form of binding reporter, as detected with scintillation counting signals by Filter-based radiodetection technology.Data from the assay component NVS_NR_hGR was analyzed into 1 assay endpoint. This assay endpoint, NVS_NR_hGR, was analyzed in the positive analysis fitting direction relative to DMSO as the negative control and baseline of activity. Using a type of binding reporter, loss-of-signal activity can be used to understand changes in the binding as they relate to the gene NR3C1. Furthermore, this assay endpoint can be referred to as a primary readout, because the performed assay has only produced 1 assay endpoint. To generalize the intended target to other relatable targets, this assay endpoint is annotated to the nuclear receptor intended target family, where the subfamily is steroidal.
Binding assays used specific radioligands (tritiated, iodinated) with non-radioactive competitive displacement ligands in agonist or antagonist protocols (as indicated) and various reference compounds and inhibitors to titrate specific binding to receptors and transporters. Most enzyme assays (CYPs, kinases, phosphatases, proteases, HDACs) used recombinant protein and specific substrates (fluorescence mostly, some colorimetric and radioactive) and inhibitors, followed by a biochemical separation of substrate and product. All assays for the biochemical HTS were initially run in duplicate at a single concentration (10 uM for CYP450 assays and 25 uM for all others). […] Each assay was run with positive and negative controls, and concurrent controls on every plate. The follow-up (secondary) screen tested active chemical-pairs in concentration series, as well as a few additional assays not tested in the primary screen, some selected negative inactives, and several cases re-run in the concentration series for confirmatory purposes.
In the case of `CN1CCc2cccc3c2[C@H]1Cc1ccc(O)c(O)c1-3`, the result was inactive.
As to `C[C@]12CC[C@@H]3c4ccc(O)cc4CC[C@H]3[C@@H]1CC[C@@H]2O`, the call was inactive; the AC50 was 384 nM (active) and 359 nM (active).
With `C=CC(=O)OCC(CO)(COC(=O)C=C)COC(=O)C=C`, the half-maximal activity concentration (AC50) was 4.96 µM (active).
With `CC/C(=C(\c1ccccc1)c1ccc(OCCN(C)C)cc1)c1ccccc1`, the AC50 was 3.08 µM (active) and 6.38 µM (active); the compound was classed as inactive.
Take `CCCCCC(=O)O[C@]1(C(C)=O)CC[C@H]2[C@@H]3CCC4=CC(=O)CC[C@]4(C)[C@H]3CC[C@@]21C`: the AC50 is 0.0187 µM (active).
Take `c1ccc2c(c1)-c1ccc3ccc4cccc5cc-2c1c3c45`: the result was inactive.
For the compound `CC1(C)CC(=O)CC(C)(C)N1`, the outcome was inactive.
With `O=C1OC2(c3ccc(O)cc3Oc3cc(O)ccc32)c2ccccc21`, the concentration at half-maximal activity (AC50) is 25 µM (active).
Regarding `CCCCCCCCCCOC(=O)c1ccccc1C(=O)OCCCCCCCC`, the compound was classed as inactive.
With `C#C[C@]1(O)CC[C@H]2[C@@H]3CCc4cc(O)ccc4[C@H]3CC[C@@]21C`, the concentration at half-maximal activity (AC50) is 304 nM (active) and 305 nM (active) and 1.43 µM (active).
With `O=C(c1ccc(OCCN2CCCCC2)cc1)c1c(-c2ccc(O)cc2)sc2cc(O)ccc12`, the AC50 is 6.7 µM (active) [middle of 4 runs].
Consider `O=S1(=O)CC(Cl)(Cl)C(Cl)(Cl)C1`, for which the AC50 is 25 µM (active).
For the compound `CCCCCCCCOC(=O)c1ccc(O)cc1`, the compound was classed as inactive.
